# In the library only some 6.3% were active in any assay of this set; here they are far more common.
# PMK inhibit: S. pneumoniae PMK inhibition; purified PMK, PK/LDH-coupled NADH absorbance 340 nm; inhibition, % at 10 µM; actives 0.49% (n = 65,000);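 active means top-ranked compounds by inhibition in the single 10 µM screen, taking a fixed number of the strongest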;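 further: 0% = full reaction with DMSO carrier and 100% = background rate without enzyme reaction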
# NADH enzymes: inhibitors of enzymes used to reach an NAD/NADH endpoint. coupled PK/LDH NADH assays, four targets. IC50, µM (series often up to 10 µM), inactives show top-dose inhibition. actives 0.02% (n = 65,000);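 active means single-dose screening hits from any of four coupled enzyme assays that gave an IC50 when retested across doses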;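 further: the DPM-DC format reads NADH fluorescence rather than 340 nm absorbance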
# Abs 340nm: absorbance at 340 nm; compound absorbance at 340 nm, fold over control; 65,000 tested, under 10 active; AID 708; fold change at 10 µM;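 active means at 10 µM dose, initial 340 nm absorbance at least 2 fold that of control wells; inactive means change under 2 fold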;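 further: initial absorbance extrapolated from kinetic A340 decline of NADH oxidation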
# Fluor 339 460: intrinsic fluorescence of library compounds, ex339/em460 – biochemical, MLSMR library, data from DPM-DC assay, artefact control, profiling panel; AID 709; fluorescence fold increase at 10 µM; compound autofluorescence, ex339/em460 nm, NADH buffer; hits give high values; 1 = no-compound wells, NADH background; actives 5.5% (n = 65,000);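 active means at 10 µM, mean starting fluorescence two-fold or more over control wells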;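 further: signal is the first read of a kinetic run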
# DPM-DC inhibit: inhibitors of Streptococcus pneumoniae diphosphomevalonate decarboxylase; purified DPM-DC, PK/LDH coupled NADH fluorescence; calls only at 10 µM; actives 0.49% (n = 65,000); AID 556;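 active means the 320 compounds with the highest percent inhibition in the single-dose primary screen, excluding strongly autofluorescent ones, cut at about 32% in these data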;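 further: kinetic rate of NADH fluorescence loss reporting ADP formed by the decarboxylase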
# MK inhibit: inhibitors of Streptococcus pneumoniae mevalonate kinase | actives 0.48% (n = 65,000) | inhibition, % at 10 µM | purified MK, PK/LDH-coupled NADH absorbance 340 nm;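 active means ranked among the strongest by inhibition in the single 10 µM screen, a fixed top-ranked set picked for dose follow-up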
# Active calls of the source: *; i = inactive; . = no result shown; + = active, no number; [ ] = remark or other dose.
SMILES,PMK inhibit,NADH enzymes,Abs 340nm,Fluor 339 460,DPM-DC inhibit,MK inhibit
CNc1oc(-c2cccc3ccccc23)nc1C#N,7,7%,1.1,3.7*,.,6
COc1ccc(NC(=O)COc2ccccc2)c(OC)c1,4,2%,0.98,1,i,10
COC(=O)CNC(=O)COC(=O)c1cc(Cl)cc(Cl)c1N,6,1%,1,3.4*,.,2
CC1(C)C(C=C(Cl)Cl)C1C(=O)N1CCN(c2ccccc2)CC1 (configuration not stated),0,14%,1.1,1.2,+,9
COc1ccc(-c2nnc(SC(C)C(=O)Nc3cccc(Cl)c3)o2)cc1 (configuration not stated),9,6%,1,1.2,i,8
Cc1nnc2sc(-c3ccc(NC(=O)c4ccc(-c5ccc(Br)cc5)o4)cc3)nn12,0,0%,1.1,3.7*,.,0
COc1ccc(C(=O)Nc2cccc3c2C(=O)NC3=O)cc1S(=O)(=O)N1CCOCC1,25*,14%,1.1,1.5,i,4
COc1ccc2cc3cc(C(=O)N4CCN(Cc5ccc6c(c5)OCO6)CC4)oc3nc2c1,14,8%,1.1,5*,.,1
O=c1[nH]c(NCc2ccccc2)nc2c1CCCC2,6,2%,1,1,i,13
Cn1c(N)c(S(=O)(=O)c2ccc(Br)cc2)c2nc3ccccc3nc21,7,5%,1.1,3.8*,.,2
C=CCNc1ncnc2c1[nH]c1ccccc12,8,11%,1.1,2.5*,i,6
COc1ccccc1NC(=O)N1CCN(c2ncccn2)CC1,1,2%,1.1,1.1,i,5
COc1ccc(-c2c(NC(C)=O)n(C)c3ccccc3c2=O)cc1,11,10%,1.1,3.8*,.,9
CCOC(=O)Cn1nnnc1C(CC)N(Cc1cccs1)Cc1cc2ccc(OC)cc2[nH]c1=O (configuration not stated),8,7%,1.1,1.2,i,2
COC(=O)Cn1c(CN2CCN(c3ccc(F)cc3)CC2)nc2c1c(=O)n(C)c(=O)n2C,1,1%,1,1.1,i,1
O=C(c1ccc(CSCc2ccccc2F)o1)N1CCN(c2ccc(N3CCOCC3)nn2)CC1,10,4%,0.98,2.4*,.,2
Clc1ccc(Cc2nn3c(Cn4nnc5ccccc54)nnc3s2)cc1,0,2%,1,1,i,4
CCC1(CC)Nc2ccccc2C(=O)N1c1ccc(NC(C)=O)cc1,17,11%,1,3.7*,.,5
COc1ccc2nc3oc(C(=O)N4CCC(C(N)=O)CC4)cc3cc2c1,5,3%,1.1,5.1*,.,0
NC(N)=NC(=O)c1nc(Cl)c(N)nc1N,11,8%,1,2*,i,11
Cc1cc(C)nc(SCc2nnc(SCC(=O)Nc3ccccc3C)n2Cc2ccco2)n1,11,5%,1,1,i,0
O=C(NCCN1C(=O)CCC1=O)c1ccncc1,7,5%,0.99,1.1,i,8
O=C(Nc1ccc2oc(-c3ccccc3Cl)nc2c1)c1cncc(Br)c1,11,4%,1,1.4,i,0
CSc1nnc(-c2ccccc2)o1,2,3%,1,1.1,i,7
Cc1ccc2cc3cc(C(=O)NCc4ccc5c(c4)OCO5)oc3nc2c1,1,2%,1.1,5.2*,.,2
SMILES,PMK inhibit,NADH enzymes,Abs 340nm,Fluor 339 460,DPM-DC inhibit,MK inhibit
N#Cc1cc2ccc(N3CCOCC3)cc2cc1C#N,4,3%,1,2.5*,.,10
CC(=O)N1CCCc2cc(S(=O)(=O)NC(C(=O)NCc3ccc(C)cc3)C(C)C)ccc21 (configuration not stated),12,7%,0.98,1.1,i,8
Clc1c(-c2nnc3n2CCC3)sc2ccccc12,3,36%,1.3,1.3,+,8
O=C(Nc1ccc(Cl)cc1)c1cc2nc(-c3ccco3)cc(C(F)(F)F)n2n1,5,9%,1.1,2.5*,i,8
O=c1[nH]c(NCc2ccco2)nnc1Cc1ccccc1Cl,0,1%,1,1.1,i,11
Cc1ccc2[nH]c(=O)c(CN(CCCN3CCOCC3)C(=O)NC3CCCCC3)cc2c1,5,3%,1,1.6,i,5
COCCn1c(N)c(C(=O)Nc2sc3c(c2C(=O)OC)CCCC3)c2nc3ccccc3nc21,10,2%,1.1,1.1,i,0
Oc1ccc(N=Cc2ccc(-c3cccs3)s2)cc1,10,9%,1.1,2.2*,.,7
CCCCC(=O)Nc1cc2nn(-c3ccc(OC)cc3)nc2cc1C,11,13%,1.1,3.6*,.,14
CCN(CC)C(=O)CSc1nc2cc3c(cc2c(=O)n1Cc1ccc2c(c1)OCO2)OCO3,18,8%,0.99,1.1,i,7
Cc1c(Cc2ccccc2)c(=O)oc2cc(OCc3nn[nH]n3)ccc12,8,4%,1.1,3.8*,.,0
Cc1ccccc1-n1nnnc1SCc1ncc(-c2ccccc2)o1,14,5%,1,1.1,i,0
Cc1cc(C)n2nc3nc(N4CCCCC4)nc(-c4ccco4)c3c2n1,20,10%,1,2.1*,+,0
CC(=O)c1c(C)[nH]c(C(=O)NCCN2CCC(C)CC2)c1C,11,6%,0.99,1.1,i,7
CC(C)c1nc(NCC2CCCO2)c(C#N)c2c1COC(C)(C)C2 (configuration not stated),6,3%,0.99,2.4*,+[fluoresces],2
CCc1ccccc1OCCCCN1CCCC1,3,8%,1,1,i,71*
O=C(NCCc1ccccc1)c1ccccc1NS(=O)(=O)N1CCCC1,6,6%,1,3.4*,.,5
Cn1c(=O)c2c(SCC(=O)NCC3CCCO3)nc(-c3cccs3)nc2n(C)c1=O (configuration not stated),2,3%,1.2,2.2*,.,3
O=C1NC(c2ccccc2Cl)Nc2ccccc21 (configuration not stated),9,5%,1,5*,.,1
Cc1ccccc1Cc1c(C)nc2c(C(=O)N3CCN(Cc4ccc5c(c4)OCO5)CC3)cnn2c1C,14,8%,1,2.3*,+,0
Cn1cnc2cc(NS(=O)(=O)c3ccc(Br)cc3)ccc21,0,2%,1,0.95,i,5
Nc1c(S(=O)(=O)c2cccs2)c2nc3ccccc3nc2n1/N=C/c1cccc(O)c1,0,2%,1.2,4*,.,4
CCOC(=O)CSc1nc(C2CC2)nc2ccccc12,14,6%,1,1.1,i,4
O=C(O)C1C2C=CC3(CN(Cc4ccncc4)C(=O)C13)O2 (configuration not stated),2,4%,1,0.98,i,11

# Screening data (PubChem BioAssay)
